Hits are enriched below; roughly 2.5% of the tested compounds scored in any of these assays.
PAX8 reporter: PAX8 transcriptional activity inhibition; RMG-I TPO-luciferase reporter, SteadyGlo, 24 h; inhibition, % at 12.6 µM; actives 1.2% (n = 360,000); AID 652154;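 active = mean replicate inhibition at least 60% with every replicate also reaching 60%; inconclusive = only one of the two criteria is met; inactive = mean below 60% and not all replicates reaching 60%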;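 note: luciferase light reporting Pax8 driven TPO promoter activity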
Env fusion inh: inhibitors of HIV Env-mediated cell fusion. HeLa-JRFL Env/CEM21 cell fusion, luciferase. inhibition, % at 12.3 µM. actives 1.1% (n = 360,000);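 active = mean replicate inhibition score of at least 50 and every replicate individually at or above 50; inconclusive = only one of the two criteria met; inactive = mean below 50 and not all replicates reaching 50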
F508del corr: CFTR F508del correction in bronchial cells; CFBE cells, YFP halide quenching; stimulated with forskolin plus potentiator P3; % fluorescence drop versus neutral controls; activity (quench increase), % at 7.58 µM; actives 0.36% (n = 350,000);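 active = mean added fluorescence quench of at least 8% versus neutral control, with both replicates also reaching 8%; inconclusive = only one of the mean or replicate conditions met; inactive = mean below 8% and not both replicates reaching 8%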;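 note: cells transiently co-express mutant CFTR-F508del with the halide-sensitive YFP; corrector assay measuring rescue of mutant channel to the surface after 24 h compound exposure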
FXN GAA850 act: increases GAA850 frataxin promoter reporter activity. HEK293 lucGAA850 FXN promoter luciferase reporter, 24 h; percent of 10 µM SAHA response. activation, % at 6 µM. actives 0.56% (n = 360,000). AID 540364;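 active = activation above the average of all compounds screened plus 3 SD, cutoff fixed separately per campaign, cut at about 7.5% in these data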
EWS-Fli inh: EWS/Fli transcriptional activity inhibition; A673 NR0B1-luciferase reporter, viability-normalised; inhibition, % at 12.6 µM; actives 0.67% (n = 350,000);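 active = mean inhibition of at least 50% after viability correction, with every replicate also passing that limit; inconclusive = mean reaches 50% but only one of two replicates passes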;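 note: firefly luciferase signal divided by Alamar Blue viability fluorescence both relative to DMSO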
Numbers stand for hits; 0 = inactive; ? = inconclusive; - = no result given; ! = not confirmed by another sample; [ ] = dose if it differs, or a comment.

SMILES	PAX8 reporter	Env fusion inh	F508del corr	FXN GAA850 act	EWS-Fli inh
O=C(CN1CCN(S(=O)(=O)c2ccc(Cl)c(Cl)c2)CC1)N1CCCC1	0	0	11	0	0
C[C@H](CO)N1C[C@H](C)[C@@H](CN(C)Cc2ccc(Oc3ccccc3)cc2)Oc2ccc(NC(=O)Cc3cn(C)c4ccccc34)cc2CC1=O	65	0	0	-	0
COc1cccc(NC(=O)N2C[C@H](O)COC[C@@H]3O[C@@H](CC(=O)NC4CCC4)CC[C@H]32)c1	0	-	0	-	0
C[C@H](CO)N1C[C@H](C)[C@@H](CN(C)C(=O)Nc2cccc3ccccc23)OCCCC[C@H](C)Oc2ccc(NS(=O)(=O)c3cccs3)cc2C1=O	0	0	0	-	0
C[C@@H]1CN([C@H](C)CO)C(=O)c2c(c3ccccc3n2C)-c2ccccc2CO[C@@H]1CN(C)C(=O)N[C@H](C)c1ccccc1	0	0	0	-	0
CCCNC(=O)N1[C@H](CO)[C@H](c2ccccc2)[C@H]1CNC(=O)C1CCC1	-	-	0	-	-
CC(C)C[C@@H](COCc1cccc(Cl)c1)N1CCN(C(=O)c2cccc(C(F)(F)F)c2)CCC1=O	0	58	0	-	0
Cc1noc(C)c1NC(=O)N(C)C[C@H]1Oc2ccc(NC(=O)NC3CCCCC3)cc2CC(=O)N([C@H](C)CO)C[C@H]1C	-	0	0	-	0
COc1ccc(NC(=O)Nc2ccc3c(c2)[C@H]2C[C@H](CC(=O)N4CCCCC4)O[C@@H](CO)[C@H]2O3)cc1	0	-	0	-	0
CCCCn1c(/C=C/c2ccco2)nc2ccccc21	0	0	-	0	0
O=C(Cc1ccc(Cl)cc1Cl)Nc1ccncc1	0	73	0	0	0
CCN(CC(=O)Nc1c(F)cccc1F)C(=O)c1cc(S(=O)(=O)N2CCOCC2)ccc1N1CCCC1	72	0	0	0	0
C[C@H](CO)N1C[C@H](C)[C@@H](CN(C)C(=O)C2CCC2)Oc2cc(Br)ccc2S1(=O)=O	-	0	0	-	0
CN1CCN(C(=O)C[C@H]2C[C@H]3c4cc(NC(=O)Nc5ccccc5)ccc4O[C@H]3[C@@H](CO)O2)CC1	0	0	0	-	0
ClC(Cl)(Cl)c1nc2ccccc2n2nncc12	86	0	0	0	0
Cn1c(=O)c(N)c2c3c(c(Br)ccc31)C(=O)c1ccccc1-2	0	0	11	0	0
Cc1ccc(-c2ccc3c(c2)O[C@@H](CN(C)Cc2ccc(F)cc2)[C@H](C)CN([C@@H](C)CO)S3(=O)=O)cc1	-	-	0	-	0
COCCNC(=O)C[C@@H]1C[C@H]2c3cc(NS(C)(=O)=O)ccc3O[C@H]2[C@H](CO)O1	0	0	0	-	0
CN(C)/C=C1\C(=O)ON=C1c1ccccc1	0	0	0	0	0
COCC(=O)N1CC2(C1)[C@H](c1ccccc1)[C@H](CO)N2C(=O)c1ccncc1	0	-	0	-	0
O=C1NC(=Nc2ccc(O)cc2)S/C1=C/c1ccco1	0	0	11.2	0	?
CO[C@@H]1CN(C)C(=O)c2ccc(NC(=O)NC(C)C)cc2OC[C@@H](C)N(Cc2ccccc2)C[C@@H]1C	-	-	0	-	0
c1ccc(CNc2ncnc3ccccc23)cc1	0	106.4!	0	0	0
O=C(NCCCN1CCOCC1)c1cc(Cl)ccc1Cl	0	0	0	0	0
O=C(NCc1ccco1)C1Cc2c(-c3cccc(F)c3)ccnc2O1 (stereo not drawn)	0	0	0	0	54.2
SMILES	PAX8 reporter	Env fusion inh	F508del corr	FXN GAA850 act	EWS-Fli inh
COc1cccc(NC(=O)N(C)C[C@@H]2Oc3ncc(/C=C/c4ccccc4)cc3C(=O)N([C@H](C)CO)C[C@H]2C)c1	0	0	0	-	0
O=C(O)[C@H]1CC=C[C@H]2CCN(Cc3ccc(Cl)c(Cl)c3)C(=O)[C@@H]12	0	0	0	0	0
Cc1ccc(S(=O)(=O)N2CCN(S(=O)(=O)c3ccccc3)C2c2ccc(N(C)C)cc2)cc1 (stereo not drawn)	0	53	-	0	-
C[C@@H]1CN([C@H](C)CO)C(=O)c2cc(NC(=O)Cn3cnnn3)ccc2O[C@@H]1CN(C)Cc1ccc2c(c1)OCO2	-	-	0	-	0
Cc1cccc(COC[C@H](CC(C)C)N2CCN(C(=O)c3ccc(C(C)(C)C)cc3)CCC2=O)c1	0	0	0	-	0
CCC1=C(CC2NCCc3ccccc32)CC2c3cc(OC)c(OC)cc3CCN2C1 (stereo not drawn)	0	0	10	0	0
CCN(CC)c1ccc(C(=C2C=CC(=[N+](CC)CC)C=C2)c2ccccc2)cc1	113	81	0	0	0
Cc1cccc(C(=O)Oc2ccc(/C=N/NC(=O)c3ccccc3O)cc2)c1	104.0	-	0	0	0
O=C(/C=C/c1ccco1)Nc1cccc(C(=O)Nc2ccccc2C(=O)O)c1	0	88	0	0	0
CCN1[C@@H]2c3ccc(-c4ccccc4F)c(=O)n3C[C@@H]2[C@@H](CO)[C@@H]1C(=O)NC1CCCC1	0	-	0	-	0
Cc1ccc(S(=O)(=O)c2c(N)n(CCC(C)C)c3nc4ccccc4nc23)cc1	-	81	-	0	-
COc1ccc(-c2cc(NC=O)c3ncc(-c4ccc(OC)c(OC)c4)n3c2)cc1	0	0	8.4	0	?
COc1cc(-c2cnc3c(NC=O)cc(-c4ccsc4)cn23)cc(OC)c1OC	-	0	0	0	56
CCCCCC(=O)N1C[C@H](n2cc(-c3ccc(F)cc3)nn2)[C@@H](O)C[C@@H]1c1ccc(Cl)cc1	81.8	0	0	0	0
C/C(=N\NC(=O)c1cccc(Cl)c1)C1C(=O)c2ccccc2C1=O	-	56.9	0	0	0
COc1ccc(Nc2nc3cc(-c4ccsc4)sc3c(=O)n2C)cc1OC	0	0	0	0	0
C[C@@H]1CCCCO[C@@H](CN(C)Cc2ccc(Cl)c(Cl)c2)[C@H](C)CN([C@H](C)CO)C(=O)c2cc(NC(=O)Nc3ccccc3)ccc2O1	90	0	0	-	0
O=C(CCl)Nc1ccc(N=Nc2ccccc2)cc1	0	0	0	0	0
C[C@H]1CCCCO[C@@H](CN(C)Cc2ccc3c(c2)OCO3)[C@@H](C)CN([C@@H](C)CO)C(=O)c2cc(NC(=O)Nc3ccc(C(F)(F)F)cc3)ccc2O1	0	0	0	-	0
O=C(Nc1ccc2c(c1)[C@@H]1C[C@H](CC(=O)N3CCCCC3)O[C@H](CO)[C@@H]1O2)NC1CCCC1	0	0	0	-	0
C[C@@H]1CCCCO[C@@H](CN(C)C(=O)C2CCCCC2)[C@H](C)CN([C@@H](C)CO)C(=O)c2cc(NS(=O)(=O)c3ccc(Cl)cc3)ccc2O1	80.7	0	0	-	0
Cc1ccc(S(=O)(=O)Nc2ccc3c(c2)C(=O)N([C@H](C)CO)C[C@H](C)[C@H](CN(C)Cc2ccc(C(F)(F)F)cc2)OCCCC[C@H](C)O3)cc1	115.1	0	0	-	0

Bioassay records: PubChem BioAssay, several laboratories
